# Compounds with a hit are over-represented: about 7.5% of the library has one in this group of screens.
# SMN2 splice up: qHTS Assay for Enhancers of SMN2 Splice Variant Expression; HEK293 SMN2-luciferase splicing reporter, luminescence, 30-36 h; Potency, µM (doses to about 46.1 µM), most hits filed as activators; 210,000 tested, 2.8% active; note: nearly all actives have a fitted effect of over 55% in size
#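 HEK293 cells carry an SMN2 […]–luciferase reporter in which exon 7 inclusion puts luciferase in frame. Cells were plated 10-12 h before compound addition, then incubated 30-36 h at 37C. ONE-Glo luminescence was read; sodium butyrate at 4.5 mM final served as control.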
# KinaseGlo FLuc: Counterscreen for Luciferase (Kinase-Glo TM) Inhibition; Kinase-Glo luciferase, ATP luminescence, 8 min; Potency, µM (titrated, usually from 38.3 µM), most hits filed as inhibitors; 200,000 tested, 0.28% active; note: nearly all actives have a fitted effect of over 60% in size
#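 Substrate mix (final 50 mM imidazole pH 7.2, 50 mM KCl, 7 mM MgCl2, 10 uM ATP, 0.01% Tween 20, 0.05% BSA) plus pin-tool compound, then Kinase-Glo detection mix; 8 min ambient, luminescence read.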
# NPC1 promoter act: qHTS Assay for NPC1 Promoter Activators; Huh7 NPC1 promoter luciferase reporter, 24 h; Potency, µM (doses to about 9.22 µM), most hits filed as activators; 320,000 tested, 2.4% active; AID 485313, 2010; note: nearly all actives have a fitted effect of over 60% in size
#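 NPC1 promoter–luciferase Huh7 cells; 24 h compound; luminescence.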
# FLuc counter: qHTS profiling assay for firefly luciferase inhibitor/activator using purifed enzyme and Km concentrations of substrates (counterscreen for miR-21 project); Luciferin 4-monooxygenase (Photinus pyralis), P08659; purified FLuc, Km substrates, luminescence inhibition; Potency, µM (top dose mostly 57.5 µM), hits mostly inhibitors; 360,000 tested, 6.9% active; note: nearly all actives have a fitted effect of over 55% in size
# Target sequence (P08659 whole entry, looked up): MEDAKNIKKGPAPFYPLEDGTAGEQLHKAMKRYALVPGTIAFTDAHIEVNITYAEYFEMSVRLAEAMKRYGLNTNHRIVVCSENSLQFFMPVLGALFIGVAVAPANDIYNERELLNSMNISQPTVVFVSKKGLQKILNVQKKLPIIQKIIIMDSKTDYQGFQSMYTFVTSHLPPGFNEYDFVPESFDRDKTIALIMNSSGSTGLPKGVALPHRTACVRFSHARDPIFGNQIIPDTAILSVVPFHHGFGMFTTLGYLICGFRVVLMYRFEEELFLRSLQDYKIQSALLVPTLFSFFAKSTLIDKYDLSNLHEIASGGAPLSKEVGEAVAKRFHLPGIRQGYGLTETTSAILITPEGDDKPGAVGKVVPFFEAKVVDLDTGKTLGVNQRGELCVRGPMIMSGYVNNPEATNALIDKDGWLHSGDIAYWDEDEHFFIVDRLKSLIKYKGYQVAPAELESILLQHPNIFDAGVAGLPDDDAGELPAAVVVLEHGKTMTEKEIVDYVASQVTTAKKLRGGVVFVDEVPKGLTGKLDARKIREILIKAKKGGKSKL
#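 Purified P. pyralis luciferase, 10 nM final, with Km-level 10 uM D-luciferin and 10 uM ATP in 50 mM Tris acetate pH 7.5, 10 mM Mg acetate, 0.01% Tween-20, 0.05% BSA; 6-point qHTS titration about 60 µM downward; luminescence read.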
# ELG1 genotox: qHTS screen for small molecules that induce genotoxicity in human embryonic kidney (HEK293T) cells expressing luciferase-tagged ELG1. Potency, µM (top dose mostly 46 µM), actives largely listed as activators. 330,000 tested, 1.3% active. HEK293T ELG1-luciferase reporter, luminescence, 16 h; note: nearly all actives have a fitted effect of over 60% in size
#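 Reporter readout depends on ELG1 protein level, which increases with genetic stress. After 16 hr compound exposure at 37 °C, luciferase activity was quantified using ONE-Glo.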
# Rab9 prom act: qHTS Assay for Rab9 Promoter Activators. Huh7 Rab9 promoter-luciferase reporter, luminescence, 24 h. Potency, µM (titrated, usually from 9.22 µM), actives largely listed as activators. 320,000 tested, 2.8% active. AID 485297, 2010; note: nearly all actives have a fitted effect of over 60% in size
#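 Luminescence from Amplite-detected luciferase (10 minutes, ambient) reports Rab9 promoter activation. Before that, stable Rab9-luciferase Huh7 cells (1500/well, reduced-serum OP-MEM I plus 10% FBS) were exposed to compound for 24 hours at 37C.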
# A number is an active result; - = inactive; ? = inconclusive; . = no result shown; ! = a repeat was not active; [ ] = dose if it differs, or a comment. Calls come from the whole dose curve; as a rule, active = well fitted curve in the direction sought with a large enough effect; inconclusive = small, poorly fitted or top-dose-only effect, or another doubt; inactive = no such curve, though single readings can be large; an effect the other way counts as inactive or inconclusive.
SMILES,SMN2 splice up,KinaseGlo FLuc,NPC1 promoter act,FLuc counter,ELG1 genotox,Rab9 prom act
O=[N+]([O-])c1ccc(Cl)c(S(=O)(=O)Nc2ccc(-c3ccc(N4CCCC4)nn3)cc2)c1,.,.,-,21µM,-,-
COc1ccc(OC)c(NC(=O)Cn2cc(S(=O)(=O)c3ccccc3)c(=O)c3cc(C)ccc32)c1,-,.,.,-,.,.
O=C(Nc1cccc(Cl)c1)N1CCC(CN2CCOCC2)CC1,.,.,.,-,.,.
COC(=O)c1ccccc1NC(=O)C1CCN(C(=O)N2CC(C)Oc3ccccc32)CC1 (stereo not given),.,.,.,4.8µM,.,.
CN(C)c1ccc(C(=O)Nc2ccc(CN3CCS(=O)(=O)CC3)cc2)cc1,.,.,-,13µM,-,-
Cc1cccc(N(C)S(=O)(=O)c2nnc(NC(=O)c3ccco3)s2)c1,.,.,-,-,-,-
Cc1ccc(-c2cc(C(=O)NCCCN3CCCC3)c3ccccc3n2)cc1C,.,.,-,?,?,-
COc1ccccc1C(=O)Nc1nnc(S(=O)(=O)N2CCCCCC2)s1,.,.,-,10.7µM!,-,-
CCC1CCCCN1C(=O)CSc1nnc(-c2ccc(Cl)cc2)o1 (stereo not given),-,-,-,-,-,-
CCN(c1ccccc1)S(=O)(=O)c1ccc(N2CCN(c3ccc(O)cc3)CC2)nc1,.,.,.,.,-,.
Cc1c(C(=O)N2CCC(c3nc4ccccc4s3)CC2)oc2ccc(Cl)cc12,.,.,.,-,.,.
CCN(CC)S(=O)(=O)c1ccc(C(=O)NCCSc2c(-c3ccc(C)cc3)[nH]c3ccccc23)cc1,-,.,.,-,.,.
COc1ccc(/C=N/N2CCN(C)CC2)cc1O,-,-,-,-,-,-
O=C(Oc1ccccc1)N1CCCC1,.,.,-,-,-,-
COc1cc(/C=N/NC(=O)c2ccncc2)ccc1O,.,.,-,-,-,-
Cc1ccc(-n2nc(C)c3c2OC(N)=C(C#N)C3c2ccco2)cc1 (stereo not given),-,-,-,1.7µM,-,-
COc1ccc(Nc2cc(C(=O)NCc3ccccc3)c3ccccc3n2)c(OC)c1,-,.,.,8.5µM,.,.
Cc1ccc(-c2nnc(Nc3ccc(O)cc3)c3ccccc23)cc1S(=O)(=O)NC(C)(C)CO,-,.,.,19µM,.,.
CC(C)(C)c1ccc(C(=O)Nc2sc3c(c2C(=O)O)CCC3)cc1,.,-,-,11µM,-,-
CC(=O)Nc1nc2cc3c(cc2s1)OCO3,?,-,?,19µM,?,4µM
Cc1ccccc1NC(=S)NNC(=O)c1csc2c1CCC(C)C2 (stereo not given),-,-,3.2µM,2.4µM,?,2.2µM
Cc1cc(=O)[nH]c(N/N=C/c2sccc2C)n1,?,11µM,-,?,-,-
O=C(Nc1ccc(C#Cc2ccccc2)cc1)C1CC1,3.5µM,-,2.5µM,5.4µM,?,1.4µM
Cc1ccc(OCCn2c(=S)[nH]c3c(N)ncnc32)cc1,-,-,-,?,-,-
CCCCCCCCCCCCCCCCCCOC[C@H](COP(=O)([O-])OCC[N+](C)(C)C)OC(C)=O,-,-,.,.,.,.
SMILES,SMN2 splice up,KinaseGlo FLuc,NPC1 promoter act,FLuc counter,ELG1 genotox,Rab9 prom act
O=C(Nc1cc(Br)c(O)c(Br)c1)c1cccc(NC(=O)c2ccco2)c1,.,.,-,11µM,-,-
CCCSc1ncc(Cl)c(C(=O)Nc2ccc(S(=O)(=O)N3CCCCC3C)cc2)n1 (stereo not given),-,.,.,-,.,.
COc1cc(/C=N/NC(=O)COc2ccc(C)cc2)ccc1OC(=O)c1cccs1,-[1.84 µM],-,-,11µM,-,-
CCOC(=O)c1ccc(NC(=O)c2nn(C)cc2Br)cc1,-,-,?,6.7µM,21µM,?
CSc1ccccc1C(=O)Nc1ncc(C)s1,-,-,-,?,-,-
COc1cccc(NC(=O)/C=C/c2ccco2)c1,13µM,?,?,11µM,?,2.5µM
COc1ccc(NC(=O)Nc2ccc(Br)cn2)cc1,?,-,3.5µM,-,-,2.8µM
Cc1c([N+](=O)[O-])cc(S(=O)(=O)Nc2ccc(-c3ccc(N4CCCC4)nn3)cc2)cc1[N+](=O)[O-],.,.,-,19µM,-,-
CCN1CCN(C(c2ccccc2)c2c(O)cc(C)n(CCOC)c2=O)CC1 (stereo not given),.,.,.,-,.,.

# Screens from PubChem.
